Test systems include HT29 colon; SNB-75 CNS; SNB-19 CNS; PC-3 prostate; SK-MEL-5 melanoma; UACC-62 melanoma; LOX IMVI melanoma; SK-MEL-28 melanoma; U251 CNS.
What all share (assay): NCI-60 one-dose screen, 48 h (100 = growth as untreated, 0 = no growth, -100 = all killed)
What all share (details): 10 µM unless noted

The values that follow come from PubChem BioAssay (NCI).

The panel holds about 83,000 compounds, 20% with a hit somewhere; the sample as a whole holds those more often.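 Assay: single dose, 48 h. Readout: percent growth (0 = no net growth; negative = cell death). Active: <10.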 A number with no mark means an inactive call. Activity calls are given as the source filed them.

In the case of `CN(C)S(=O)(=O)c1ccc(S(=O)(=O)Nc2cccc(Cl)c2N2CCCCC2)cc1`, the growth was 91.8% with HT29 colon; 64.2% in the experiment with SNB-75 CNS; 84.9% in the experiment with SNB-19 CNS; 60.3% with PC-3 prostate; 80.7% in the experiment with SK-MEL-5 melanoma; 57.8% in the experiment on UACC-62 melanoma. Moreover, the growth in the experiment on LOX IMVI melanoma was 67.4%; in the experiment on SK-MEL-28 melanoma, 59.9%.

For `O=C(/C=C/c1ccccc1)c1ccc(O)c(CN2CCN(c3cc4c(cc3F)c(=O)c(C(=O)O)cn4C3CC3)CC2)c1`, the growth with HT29 colon was 5.56% (active); in the experiment with SNB-75 CNS, -2.4% (active); with SNB-19 CNS, 29.8%; in the experiment on PC-3 prostate, 18.3%; with UACC-62 melanoma, 21.3%; in the experiment on LOX IMVI melanoma it was 6.26% (active). The growth with SK-MEL-28 melanoma is 46.5%.

With `CSc1nc(NCCO)c(C#N)c(-c2cccc([N+](=O)[O-])c2)n1`, the growth in the experiment on HT29 colon was 112%; in the experiment on SNB-75 CNS, 72.8%; with SNB-19 CNS, 90.7%; in the experiment on PC-3 prostate, 94.7%; with SK-MEL-5 melanoma it was 97.2%; with UACC-62 melanoma, 87%. Besides, the growth in the experiment with LOX IMVI melanoma is 91.6%; in the experiment with SK-MEL-28 melanoma, 112%.

Take `N#Cc1c(-c2ccc(Cl)cc2)nc(NN=Cc2ccco2)nc1N1CCOCC1`: the growth with HT29 colon is 87%; in the experiment on SNB-75 CNS, 10.3%; in the experiment with SNB-19 CNS, 80%; in the experiment with PC-3 prostate it was 68.3%; in the experiment on SK-MEL-5 melanoma, 80.9%; with UACC-62 melanoma, 58.2%. In addition, the growth in the experiment with LOX IMVI melanoma was 78.7%; with SK-MEL-28 melanoma it was 65.9%.

In the case of `CC(=O)O[C@H]1CC[C@]2(C)[C@H]3CC=C4[C@@H]5CC(C)(C)CC[C@]5(C(=O)NCCNCCNCCN)CC[C@@]4(C)[C@]3(C)CC[C@H]2C1(C)C`, the growth is -47.7% (active) with HT29 colon; 71% in the experiment on SNB-75 CNS; 92.6% with SNB-19 CNS; 38.9% in the experiment on PC-3 prostate; 90.7% in the experiment on SK-MEL-5 melanoma; 93.9% in the experiment on UACC-62 melanoma. Moreover, the growth is -98.9% (active) in the experiment with LOX IMVI melanoma and 93.1% with SK-MEL-28 melanoma.

With `CN1CCN(CCCOc2cccc3nc(Nc4ccc(Cl)c(F)c4)ccc23)CC1`, the growth in the experiment on HT29 colon is -59.7% (active); in the experiment on SNB-75 CNS, 48.2%; in the experiment on SNB-19 CNS it was 42.3%; in the experiment on U251 CNS, 26.1%; in the experiment on PC-3 prostate, 39%; in the experiment on UACC-62 melanoma, -55.5% (active). The figures for the growth in the experiment on LOX IMVI melanoma and with SK-MEL-28 melanoma were -96.1% (active) and 18.1%, respectively.

Turning to `OC(c1cc2cc(Cl)c(Cl)cc2c2cc(C(F)(F)F)ccc12)C1CCCCN1` (stereo not given), the growth in the experiment on HT29 colon is -73.6% (active); in the experiment on SNB-75 CNS, -64% (active); in the experiment on SNB-19 CNS, -64.1% (active); in the experiment on U251 CNS it was -92.3% (active); in the experiment with PC-3 prostate it was -84.8% (active); in the experiment with UACC-62 melanoma it was -38.4% (active). Moreover, the growth with LOX IMVI melanoma is -88.2% (active); in the experiment on SK-MEL-28 melanoma it was -79.1% (active).

Turning to `O=C1c2cc3c(cc2-c2c1c1ccc(F)cc1c(=O)n2C[C@H](O)[C@@H](O)[C@H](O)CO)OCO3`, the growth in the experiment on HT29 colon is -2.72% (active); in the experiment on SNB-75 CNS, -38.4% (active); with SNB-19 CNS, 4.38% (active); in the experiment with U251 CNS it was -19.1% (active); with PC-3 prostate it was 7.25% (active); in the experiment with UACC-62 melanoma, -55.5% (active). Also, the figures for the growth with LOX IMVI melanoma and in the experiment on SK-MEL-28 melanoma were -30.4% (active) and -37.6% (active), respectively.

`CCn1c(O)c(/C=N/NC(=O)C(C)c2ccc(CC(C)C)cc2)sc1=S` (stereo not given): the growth in the experiment on HT29 colon was 10.1%; in the experiment with SNB-75 CNS, -2% (active); with SNB-19 CNS it was 37.5%; with SK-MEL-5 melanoma, 17%; in the experiment with UACC-62 melanoma it was 46%; with LOX IMVI melanoma it was 27.1%. Besides, the growth with SK-MEL-28 melanoma is 69.6%.

With `COc1cccc(NC(=O)c2sc3nc(C)c(C(C)=O)cc3c2N)c1`, the growth is 38.7% in the experiment with HT29 colon; 22.7% in the experiment with SNB-75 CNS; 40.2% with SNB-19 CNS; 33.7% in the experiment with U251 CNS; 47.8% in the experiment with PC-3 prostate; 26.7% with UACC-62 melanoma. Moreover, the growth was 47.2% in the experiment on LOX IMVI melanoma and 71% in the experiment with SK-MEL-28 melanoma.

For `Cc1ncc(C(=O)Nc2ccc(CN3CCN(C)CC3)c(C(F)(F)F)c2)cc1C#Cc1cnc2cccnn12`, the growth with HT29 colon was 0.719% (active); in the experiment with SNB-75 CNS it was -71.7% (active); in the experiment on SNB-19 CNS, 7.27% (active); in the experiment with U251 CNS, 7.52% (active); with PC-3 prostate, 5.7% (active); with UACC-62 melanoma it was -16.9% (active). In addition, the growth in the experiment with LOX IMVI melanoma was -18.3% (active); in the experiment with SK-MEL-28 melanoma, -14.4% (active).

Regarding `CCOC(=O)c1c(C)oc2ncnc(N3CCN(C(=O)COc4ccc(SC)cc4)CC3)c12`, the growth was 95.3% in the experiment with HT29 colon; 83% in the experiment on SNB-75 CNS; 97.9% in the experiment on SNB-19 CNS; 87.5% with U251 CNS; 82.2% with PC-3 prostate; 86.8% with UACC-62 melanoma. Further, the growth was 90.5% in the experiment with LOX IMVI melanoma and 110% in the experiment with SK-MEL-28 melanoma.

`COc1ccc(/C=C/C(=O)c2ccc(O)c(CN3CCN(c4cc5c(cc4F)c(=O)c(C(=O)O)cn5C4CC4)CC3)c2)cc1`: the growth in the experiment with HT29 colon is 11.1%; in the experiment on SNB-75 CNS, -5.37% (active); in the experiment on SNB-19 CNS, 24%; in the experiment with PC-3 prostate it was 18.1%; in the experiment on SK-MEL-5 melanoma it was -23% (active); in the experiment on UACC-62 melanoma, 27.2%. For the same molecule, the growth was 12.8% in the experiment on LOX IMVI melanoma and 57.9% in the experiment with SK-MEL-28 melanoma.

In the case of `COc1ccc(C(=O)c2sc3nc4c(c(-c5cccnc5)c3c2N)CCCC4)cc1OC`, the growth was 74.3% in the experiment on HT29 colon; 56.4% with SNB-75 CNS; 71% in the experiment on SNB-19 CNS; 70.2% with U251 CNS; 59.6% with SK-MEL-5 melanoma; 87.6% in the experiment on UACC-62 melanoma. Further, the growth was 70.2% in the experiment with LOX IMVI melanoma and 77.9% in the experiment with SK-MEL-28 melanoma.

Take `CC(=O)O[C@H]1C(=O)[C@@]2(C)[C@H]([C@H](OC(=O)c3ccccc3)[C@]3(O)C[C@H](OC(=O)[C@H](OC(=O)CCC(=O)OC4CCC(S/N=C(N)/N=C(\N)N(C)C)CC4)[C@@H](NC(=O)c4ccccc4)c4ccccc4)C(C)=C1C3(C)C)[C@]1(OC(C)=O)CO[C@@H]1C[C@@H]2O` (stereo not given in full): the growth with HT29 colon is 5% (active); with SNB-75 CNS, -22.3% (active); with SNB-19 CNS, 29.8%; in the experiment on PC-3 prostate, 28.4%; in the experiment on LOX IMVI melanoma, 42.9%.

As for `CCC#CC[C@H](O)C/C=C1/C(=O)C=C[C@@H]1C/C=C\CCCC(=O)OC`, the growth in the experiment with HT29 colon was -80.2% (active); in the experiment on SNB-75 CNS, 43.5%; in the experiment on SNB-19 CNS it was 23.8%; with U251 CNS, 0.174% (active); in the experiment with PC-3 prostate, 1.55% (active); with LOX IMVI melanoma, -72.2% (active).

Turning to `Cc1nc(Nc2ccc(F)c(Cl)c2)sc1C(=O)O`, the growth is 3.5% (active) in the experiment with HT29 colon; 26.2% in the experiment on SNB-19 CNS; 8.16% (active) in the experiment on U251 CNS; 7.92% (active) with PC-3 prostate; 2.1% (active) with LOX IMVI melanoma.

As for `CCN(CC)c1ccc2c(c1)Oc1nc(N)c(C#N)c(N)c1C2Sc1ccc(SC)cc1` (stereo not given), the growth in the experiment with HT29 colon is -76.6% (active); in the experiment on SNB-75 CNS, -54.9% (active); in the experiment on SNB-19 CNS, -64.1% (active); in the experiment with U251 CNS, -92% (active); with PC-3 prostate it was -28.5% (active); with UACC-62 melanoma it was -14.4% (active). For the same molecule, the figures for the growth in the experiment with LOX IMVI melanoma and in the experiment on SK-MEL-28 melanoma were -96.9% (active) and -9.16% (active), respectively.

As for `Cc1nn(-c2cc(=O)[nH]c3ccccc23)c(N)c1C#N`, the growth in the experiment on HT29 colon was 107%; with SNB-75 CNS, 82.4%; in the experiment with SNB-19 CNS, 102%; in the experiment with PC-3 prostate, 96%; in the experiment on UACC-62 melanoma, 99.2%; in the experiment on LOX IMVI melanoma, 98.4%. In addition, the growth in the experiment on SK-MEL-28 melanoma is 109%.

With `CCOC(=O)n1cc(-c2nonc2-c2cn(C)c3ncccc23)c2cc(F)ccc21`, the growth was 83.2% in the experiment with HT29 colon; 91.6% with SNB-19 CNS; 77.2% in the experiment with U251 CNS; 62.2% with UACC-62 melanoma; 83.8% in the experiment with LOX IMVI melanoma; 102% with SK-MEL-28 melanoma.

For the molecule `O=c1cc(CSc2nnc(SCc3cc(=O)oc4c3ccc3ccccc34)o2)c2ccc3ccccc3c2o1`, the growth was 97% in the experiment on HT29 colon; 93% in the experiment on SNB-75 CNS; 107% in the experiment on SNB-19 CNS; 97.2% in the experiment with U251 CNS; 89.9% in the experiment with PC-3 prostate; 99.6% with UACC-62 melanoma. For the same molecule, the growth is 88.7% in the experiment on LOX IMVI melanoma and 109% in the experiment with SK-MEL-28 melanoma.
